Results on 34 molecules are retold here after ChEMBL document CHEMBL1156829.

Structures are written as SMILES. Over roughly 5,400 compounds, “IFI” has its median near 2; the highest 2% begin near 22. The entries come from a sample that favours the highest values as a whole.

The nature of the test: NOVARTIS: Inhibition Frequency Index (IFI) - the number of HTS assays where a compound showed > 50% inhibition/induction, expressed as a percentage of the number of assays in which the compound was tested. It counts as functional.
`CC1=C(C(=O)Nc2ccccn2)C(c2ccc(O)cc2)n2ncnc2N1` (centres undefined): the IFI turned out to be 0%. The molecule `CCN1C(=Cc2sc3ccc(Cl)cc3[n+]2CC)C=Cc2cc(OC)ccc21` gave an IFI of 15.4%. Take `CCOC(=O)c1c(-c2ccc3c(c2)OCO3)[nH]c2cc(OC)ccc2c1=O`: the IFI worked out at 0%. Then `COC(=O)c1sc(-c2ccccc2)cc1NC(=O)c1ccc(S(=O)(=O)N2CCCCCC2)cc1`, with 0%; and `COc1ccccc1NC1=CC(=NS(=O)(=O)c2ccccc2)c2ccccc2C1=O`, with 21.4%. With `CC[n+]1c(C)cc2c([nH]c3ccccc32)c1C`, the IFI is 3.03%. `S=C(NN=Cc1ccccn1)NC1CC2C=CC1C2` (centres undefined) displayed an IFI of 19.7%.

For the molecule `CC(=O)N(C1=C(N(C)C)C(=O)c2ccccc2C1=O)c1cc(C)cc(C)c1`, the IFI was 15.4%.

Turning to `COc1ccccc1NC1=CC(=NS(=O)(=O)c2cccs2)c2ccccc2C1=O`, the IFI was found to be 7.69%. Turning to `CC(C)COc1ccc(C(=O)N/C(=C/c2ccccc2)C(N)=O)cc1`, the IFI was found to be 0%. `CCN1/C(=C/c2sc3ccccc3[n+]2CC)Sc2ccccc21` registered an IFI of 21.9%. With `Cc1ccc(Nc2nc(-c3ccccn3)cs2)cc1`, the IFI was found to be 3.62%.

On to `Cc1ccc(C(=O)C(C)[n+]2ccc(N(C)C)cc2)cc1` (centres undefined), for which the IFI was 0%. `CCCCNC(=O)C(CC)Sc1nnc(-c2ccc(C)cc2)c(-c2ccc(C)cc2)n1` (centres undefined) had an IFI of 0%. Consider `Cc1ccccc1CN1CCN(C/C=C/c2ccccc2)CCC1=O`, for which the IFI worked out at 0.962%. For the molecule `CCN1/C(=C/c2sc3cc(OC)c(OC)cc3[n+]2CC)C=Cc2ccccc21`, the IFI worked out at 23.1%. Then `CC(=O)N(C1=C(N(C)C)C(=O)c2ccccc2C1=O)c1ccc(F)cc1`, with 31.1%. In turn, `COc1cc(C2C(C(=O)OCC(C)C)=C(C)NC3=C2C(=O)CC(c2ccccc2)C3)cc(Br)c1O` (centres undefined) yielded an IFI of 4.65%. Take `O=C(NC1CC1)C1CCN(c2cccc3c2C(=O)N(C2CCCCCCC2)C3=O)CC1`: the IFI was found to be 5.94%. On to `Cc1ccc(CNC(=O)C2CNCC2c2ccc(C(F)(F)F)cc2)cc1` (centres undefined), for which the IFI turned out to be 2.82%. For `COc1cc2c(OC3OCC(OC)C(OC)C3O)c3c(c(-c4ccc5c(c4)OCO5)c2cc1OC)C(=O)OC3` (centres undefined) the value was 27.7%; for `COc1cccc(CNc2ncnc3sc(C(=O)NCC4COCCO4)c(C)c23)c1OC` (centres undefined), 1%. Molecule `Cn1c2c([n+](C)c1CCl)C(=O)c1ccccc1C2=O` had an IFI of 35.7%. `Cc1c(Cl)cccc1NC(=S)N(CCCN(C)c1ccccc1)Cc1cccn1Cc1ccc(Cl)cc1` had an IFI of 6.45%.

On to `Cc1oc2c(cc(NS(=O)(=O)c3ccc(F)cc3)c3ccccc32)c1C(=O)OCc1ccccc1`, for which the IFI is 0%. Turning to `COc1cccc(N2C(=O)/C(=C/c3cccnc3)SC2=S)c1`, the IFI is 0%. `O=C1c2ccccc2-[n+]2ccc3c([nH]c4ccccc43)c21` gave an IFI of 41.2%. Then `Cc1ccc(S(=O)(=O)NC(Cc2ccccc2)C(=O)N2CCC(C3CCN(C(=O)c4ccc([N+](=O)[O-])o4)CC3)CC2)cc1` (centres undefined), with 7.69%; and `CCN1C(=Cc2ccc3c4ccoc4ccc3[n+]2CC)C=Cc2c1ccc1occc21`, with 28.6%; and `CCN1/C(=C/c2sc3ccc(OC)cc3[n+]2CC)C=Cc2cc(C)ccc21`, with 23.1%.

Molecule `c1ccc(Nc2nc(-c3ccccn3)cs2)nc1` gave an IFI of 18.1%.

`O=C(NN=Cc1ccc(O)cc1O)c1ccncc1` showed an IFI of 2.73%. The molecule `Cc1ccc(NC(=O)C2CSC(c3cccc(F)c3)N2C(=O)c2ccc(C(C)(C)C)cc2)cc1C` (centres undefined) yielded an IFI of 4.25%.

Molecule `O=c1c2ccccc2[nH]c2ccc(F)cc12` came in with an IFI of 0%.
